# Test results taken from PubChem BioAssay (NCI).
# About 83,000 compounds went through this panel and 20% of them were active in at least one assay; those are over-represented in the sample as a whole.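 Testing used 96-well plates and a 48-hour single-concentration exposure. Example: -40 means 40% of the starting cells died.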 Unmarked numbers belong to inactive results. The source made the active and inactive calls. How the source made its calls: active means growth percent below 10; inactive means the rest.
# Legend:
# Test in all cases: NCI-60 one-dose screen, 48 h (100 = growth as untreated, 0 = no growth, -100 = all killed)
# SK-MEL-2 melanoma = conditions: 10 µM unless noted
# UO-31 renal = conditions: 10 µM unless noted
# TK-10 renal = conditions: 10 µM unless noted
# ACHN renal = conditions: 10 µM unless noted
# CAKI-1 renal = conditions: 10 µM unless noted
# CCRF-CEM leukemia = conditions: 10 µM
# MOLT-4 leukemia = conditions: 10 µM unless noted
# SN12C renal = conditions: 10 µM unless noted
# A498 renal = conditions: 10 µM unless noted
# EKVX NSCLC = conditions: 10 µM
SMILES,growth (SK-MEL-2 melanoma),growth (UO-31 renal),growth (TK-10 renal),growth (ACHN renal),growth (CAKI-1 renal),growth (CCRF-CEM leukemia),growth (MOLT-4 leukemia),growth (SN12C renal),growth (A498 renal),growth (EKVX NSCLC)
CCCCCCN(CCCCCC)CCC(=O)Nc1ccc(S(=O)(=O)c2ccc(NC(=O)CCN(CCCCCC)CCCCCC)cc2)cc1,122%,52.3%,109%,88.3%,86.6%,51.3%,59.1%,–,–,–
COc1cc(OC)c(/C=C/c2ccc3ccccc3[n+]2C)c(OC)c1,-4.21% (active),65.9%,–,25.6%,68.4%,–,-50.3% (active),12.3%,7.12% (active),–
O=C1C(Br)=CC2C1C1C3CCC3C2(Br)C12OCCO2 (configuration not stated),21.7%,62%,28.8%,32.5%,-19.3% (active),-3.12% (active),15.7%,–,52.4%,–
COc1cccc(-c2cc(-c3cc4ccccc4oc3=O)nc(N)n2)c1,–,55.8%,74.5%,98.3%,111%,87.6%,91.4%,98.6%,127%,99.2%
O=Nc1ccc(O)c2ccccc12,–,38%,5.45% (active),19.9%,14.1%,5.22% (active),59.3%,-50.1% (active),118%,32.7%
COc1cc(-c2nn(-c3ccc(NC(=O)Nc4cc(C(F)(F)F)cc(C(F)(F)F)c4)cc3)cc2-c2ccncc2)ccc1Cl,–,-7.1% (active),-32.5% (active),4.08% (active),-12.5% (active),16.6%,7.23% (active),17.3%,-1.9% (active),-1.64% (active)
COc1cc(-c2nn(-c3ccc(NC(=O)c4ccc(Cl)c(C(F)(F)F)c4)cc3)cc2-c2ccncc2)ccc1Cl,–,16.3%,6.27% (active),18.2%,-16.7% (active),6.52% (active),3.94% (active),52.7%,31.9%,24.3%
O=c1[nH]c2cc(O)ccc2n2cc3c(F)cccc3c12,–,12%,6.81% (active),24.5%,-8.76% (active),49%,6.71% (active),53.6%,39.5%,25.2%
CC(O)CCC(C)[N+](=O)[O-] (configuration not stated),109%,93.5%,104%,109%,104%,102%,102%,–,105%,–
CCOc1ccc(Br)cc1/C=C(\C#N)c1ccc([N+](=O)[O-])cc1,88.6%,81.5%,–,68%,77.7%,–,82.7%,85.3%,80.2%,–
CCCCCCCCCC[N+](C)(C)N,105%,90.3%,74.4%,105%,78.4%,–,80.5%,–,–,–
C[n+]1c2ccccc2c(Nc2ccc(NS(=O)(=O)CCCCN=C(N)N)cc2)c2ccc(N)cc21,86.2%,50.2%,–,24.1%,43.2%,–,-13% (active),17.8%,50.8%,–
Cc1ccc(C(=O)C(Br)C(Br)c2ccccc2)cc1 (configuration not stated),113%,66.9%,–,44.3%,55.1%,–,46%,86.4%,75.6%,–
N#Cc1ccc(OCc2nc(N)nc(N)c2-c2ccc(Cl)c(Cl)c2)cc1,29.8%,40.4%,40.9%,19.4%,13.9%,18.5%,22.9%,–,38.5%,–
COc1cccc(NC(=O)NCCNc2nccc(-c3c(-c4ccc(F)cc4)nc4sccn34)n2)c1,–,52.4%,76.2%,44.9%,93.4%,67.5%,77.8%,72.8%,77.1%,98.6%
Nc1nc(-c2cccc(Br)c2)cc(-c2cc3ccccc3oc2=O)n1,–,64.2%,74.8%,98.2%,92%,77.1%,82.4%,99.9%,123%,93.9%

SMILES,growth (SK-MEL-2 melanoma),growth (UO-31 renal),growth (TK-10 renal),growth (ACHN renal),growth (CAKI-1 renal),growth (CCRF-CEM leukemia),growth (MOLT-4 leukemia),growth (SN12C renal),growth (A498 renal),growth (EKVX NSCLC)
CC(C)(C)c1ccc(OCCOC(=O)CBr)cc1,–,92.9%,109%,85.9%,107%,56.2%,63%,116%,107%,126%
CC(=O)Oc1cc2ccccc2cc1C(C)C,85.7%,88.7%,–,97.4%,106%,–,109%,111%,81%,–
CCOC(=O)C(C)C(C)(O)c1ccccc1 (configuration not stated),97.7%,78.5%,–,111%,–,–,–,98.2%,91.5%,–
CC1(C)N=C(N)N=C(N)N1c1cccc(CCCCOc2ccccc2)c1,70.7%,84.2%,24%,35.1%,67.7%,13.2%,14.1%,–,49.7%,–
Cc1ccc(S(=O)(=O)NC(CCC(=O)Nc2ccccc2)C(=O)Nc2ccccc2)cc1 (configuration not stated),-39.6% (active),-16.3% (active),-12.9% (active),–,12%,5.4% (active),8.8% (active),–,-20.7% (active),–
CC(C)CCCCCOC(=O)c1ccccc1SSc1ccccc1C(=O)OCCCCCC(C)C,–,70.5%,136%,103%,97.3%,70.9%,72.1%,105%,100%,103%
O=C(Nc1ccc(-n2cc(-c3ccncc3)c(-c3ccc(Cl)c(O)c3)n2)cc1)c1ccc(Cl)c(C(F)(F)F)c1,–,-37.3% (active),-19.8% (active),-24.3% (active),-33.5% (active),3.34% (active),-1.8% (active),66.6%,71.8%,35.2%
O=C(NC(=S)NNC(=S)NNc1ccccc1)c1ccccc1,24.2%,54%,–,70.7%,55.9%,–,39.3%,25.7%,78.9%,–
CC(C)C(=O)c1ccc(Cl)s1,96.5%,79.1%,–,104%,–,–,97.4%,99.3%,79.6%,–
O=C1Nc2c(c(=O)n(-c3ccccc3)c3ccccc23)C(c2ccc(Cl)cc2)N1 (configuration not stated),–,80.5%,54.8%,102%,101%,79.5%,81.9%,76.3%,98.1%,86.8%
c1cc[c]([Bi]([c]2ccccc2)[c]2ccccc2)cc1,116%,84.8%,94.6%,105%,88.6%,86.5%,108%,–,89.3%,–
C=C(C)C(C(=O)OCC)(C(=O)OCC)C(C)C,121%,100%,113%,104%,105%,98.2%,–,–,110%,–
OCCN1CCCN(CCCN2c3ccccc3Sc3ccc(C(F)(F)F)cc32)CC1,81.5%,41.8%,–,68%,85.7%,–,23.4%,62.9%,73.7%,–
O=C(c1ccccc1)c1ccccc1-c1ccccc1,–,44.5%,8.04% (active),33.7%,17.4%,11%,30.4%,31.3%,43.1%,58.8%
CCN(CC)CCOC(=O)c1cccnc1,91.1%,86.2%,–,99.3%,99.6%,–,94.2%,96.2%,62.5%,–
